Our source for the AC50 and outcome values is PubChem BioAssay (EPA / NIEHS).

The structures appear in SMILES notation. Results filed as inconclusive are left out. Activity calls are given as the source filed them. How the source made its calls: active means hit-call score of the fitted dose curve at least 0.9, where 1 is the maximum; inconclusive means response in the unintended direction; inactive means score below 0.9.

The target of the assay is Bile acid receptor (Homo sapiens) (UniProt Q96RI1). The experiment in a line: OT_FXR_FXRSRC1_0480: Odyssey Thera (OT) 8-hour HEK293T Protein-Complementation Assay for Farnesoid X receptor/SRC-1 Co-activator (AID 2283383). The protocol: OT_FXR_FXRSRC1_0480 is a cell-based assay that uses HEK293T, a human kidney cell line, with measurements taken at 8 hours after chemical dosing in a 384-well plate.OT_FXR_FXRSRC1_0480 is one of one assay component(s) measured or calculated from the OT_FXR_FXRSRC1_0480 assay. It is designed to make measurements of protein fragment complementation, a form of binding reporter, as detected with fluorescence intensity signals by Protein-fragment Complementation technology.Data from the assay component OT_FXR_FXRSRC1_0480 was analyzed into 1 assay endpoint. This assay endpoint, OT_FXR_FXRSRC1_0480, was analyzed in the positive analysis fitting direction relative to DMSO as the negative control and baseline of activity. Using a type of binding reporter, measures of receptor for gain-of-signal activity can be used to understand the binding at the pathway-level as they relate to the gene NR1H4. Furthermore, this assay endpoint can be referred to as a primary readout, because the performed assay has only produced 1 assay endpoint. To generalize the intended target to other relatable targets, this assay endpoint is annotated to the nuclear receptor intended target family, where the subfamily is non-steroidal.
Bile acid receptor (Homo sapiens), sequence (Q96RI1 whole entry, looked up, the tested form may be a part): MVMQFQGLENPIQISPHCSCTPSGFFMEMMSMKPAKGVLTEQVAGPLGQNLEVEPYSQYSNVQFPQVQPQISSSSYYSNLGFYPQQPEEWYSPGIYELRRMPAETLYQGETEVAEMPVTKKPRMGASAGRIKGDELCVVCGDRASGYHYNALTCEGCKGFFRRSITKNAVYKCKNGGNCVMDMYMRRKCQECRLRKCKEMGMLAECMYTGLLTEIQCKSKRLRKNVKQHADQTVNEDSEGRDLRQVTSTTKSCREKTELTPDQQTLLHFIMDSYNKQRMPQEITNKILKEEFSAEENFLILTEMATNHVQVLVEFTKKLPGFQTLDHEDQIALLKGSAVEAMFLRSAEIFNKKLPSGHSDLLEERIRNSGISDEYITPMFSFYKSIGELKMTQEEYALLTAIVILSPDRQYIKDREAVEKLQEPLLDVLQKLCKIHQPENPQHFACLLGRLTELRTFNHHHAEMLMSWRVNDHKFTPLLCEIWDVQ
Protein-fragment complementation assay, or PCA, is a method for the identification and quantification of protein-protein interactions. In the PCA, the proteins of interest ("bait" and "prey") are each covalently linked to fragments of a third protein (e.g. DHFR, which acts as a "reporter"). Interaction between the bait and the prey proteins brings the fragments of the reporter protein in close proximity to allow them to form a functional reporter protein whose activity can be measured.
The term AC50 denotes the concentration at which the activity in the assay is half-maximal. For the compound `CCN(CC)C(=O)SCc1ccc(Cl)cc1`, the AC50 was 40 µM (active). Take `O=[N+]([O-])/N=C1\NCCN1Cc1ccc(Cl)nc1`: the result was inactive.

As for `COc1nn(CSP(=S)(OC)OC)c(=O)s1`, the call was inactive. For `CCCN(CCC)c1c([N+](=O)[O-])cc(C(F)(F)F)cc1[N+](=O)[O-]`, the AC50 was 30.7 µM (active).

As to `CCc1ccc(C(=O)NN(C(=O)c2cc(C)cc(C)c2)C(C)(C)C)cc1`, the compound was called inactive. On the same count and under the same terms, next, `CN1CSC(=S)N(C)C1`: “inactive”.

For the compound `CCCN(CCOc1c(Cl)cc(Cl)cc1Cl)C(=O)n1ccnc1`, the AC50 is 11.7 µM (active). `O=S1OCC2C(CO1)C1(Cl)C(Cl)=C(Cl)C2(Cl)C1(Cl)Cl` (stereo not drawn): the AC50 is 39.2 µM (active). On to `CC(C)N(C(=O)COc1nnc(C(F)(F)F)s1)c1ccc(F)cc1`, for which the outcome was inactive.

For the compound `ClC1C(Cl)C(Cl)C(Cl)C(Cl)C1Cl` (stereo not drawn), the outcome was inactive. Still for that read-out and setting: next, `OCCOc1ccccc1`: “inactive”. For `Oc1cc(Cl)ccc1Oc1ccc(Cl)cc1Cl`, the AC50 was 11.9 µM (active). The same measure, in the same setting: with `CC1(c2ccc(Oc3ccccc3)cc2)OC(=O)N(Nc2ccccc2)C1=O` (stereo not drawn) the figure was 1.94 µM (active).

On to `CNC(=O)Oc1cccc(N=CN(C)C)c1`, for which the compound was called inactive. For the compound `COP(=S)(OC)Oc1ccc([N+](=O)[O-])cc1`, the AC50 is 36.8 µM (active). As for `CCC(C)(C)C(=O)OC1=C(c2ccc(Cl)cc2Cl)C(=O)OC12CCCCC2`, the AC50 is 47.5 µM (active). On the same count and under the same terms, with `CC(C)OC(=O)Nc1cccc(Cl)c1` the figure was 48.4 µM (active). As to `Cc1[nH]c(=O)n(C(C)(C)C)c(=O)c1Cl`, the outcome was inactive.
